Compound activity: PubChem, several laboratories
Only some compounds are listed: those with a hit (about 2.4% of all), similar ones and a draw of the others.
Platelet DG rel – inhibitors of platelet dense granule secretion, primary screen, cell-based, MLPCN, human platelets | inhibition, %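 (compounds screened at 7.5 µM in platelet-rich plasma)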 | 0.22% of 300,000 active | human platelet-rich plasma, SFLLRN dense granule ATP release, luminescence;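 active means mean replicate score, as percent of positive control, at or above 50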
SENP6 inh – SENP6 protease inhibitors, primary screen, biochemical, luminescence, uHTS. Recombinant SENP6 catalytic domain, aminoluciferin luminescence. inhibition, % at 10 µM. 1.8% of 330,000 active. AID 2599, 2010;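 active means inhibition above about 50% at the single tested dose, limit read from the data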;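 further: plate controls were DMSO wells with enzyme for no effect and DMSO wells lacking enzyme for full effect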
SENP7 block – SENP7 protease inhibitors, primary screen, biochemical, luminescence, uHTS | recombinant SENP7, Z-RLRGG-aminoluciferin luminescence, 40 min | 1.5% of 330,000 active | AID 434973, 2010 | inhibition, % at 5 µM;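 active means inhibition above about 50% at the single test dose, limit read from the data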;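 further: plate controls were DMSO with enzyme for no effect and no enzyme buffer wells for full effect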
Target sequence (Q9BQF6 706-1050 limits assumed): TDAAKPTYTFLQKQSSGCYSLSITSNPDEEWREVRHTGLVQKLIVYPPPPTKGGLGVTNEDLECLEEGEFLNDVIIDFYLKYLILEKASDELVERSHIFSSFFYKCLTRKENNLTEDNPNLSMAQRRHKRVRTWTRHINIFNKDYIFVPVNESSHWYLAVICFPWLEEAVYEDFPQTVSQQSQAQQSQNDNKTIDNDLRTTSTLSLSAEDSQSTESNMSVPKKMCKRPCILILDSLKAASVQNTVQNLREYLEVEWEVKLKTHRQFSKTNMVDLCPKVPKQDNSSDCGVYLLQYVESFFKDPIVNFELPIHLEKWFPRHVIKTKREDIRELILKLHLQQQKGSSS
SENP8 block-1 – human SENP8 protease inhibitors, primary screen, biochemical, fluorescence, Nedd8 protein substrate, uHTS. AID 602440, 2012. Sentrin-specific protease 8 (Homo sapiens), Q96LD8. inhibition, % at 20 µM. 0.64% of 360,000 active. recombinant SENP8; in the data active means inhibition mostly above about 40%, no sharp cut-off; inactive means mostly below about 27%
SENP8 block-2 – SENP8 protease inhibitors, primary screen, biochemical, luminescence; Sentrin-specific protease 8 (Homo sapiens), Q96LD8; inhibition, % at 10 µM; AID 2540, 2010; purified SENP8, Z-RLRGG-aminoluciferin cleavage; 1.2% of 330,000 active; in the data active means inhibition above about 50%
SENP8 confirm – SENP8 protease inhibitors, retest, confirmation, biochemical, luminescence, single concentration; Recombinant SENP8, Z-RLRGG-aminoluciferin luminescence, 60 min; shares compounds with SENP7 block; inhibition, % at 12.5 µM; 40% of 6,200 active; AID 488912, 2010;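 active means mean inhibition across replicates above about 50%, limit read from the data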
SENP6 conf – SENP6 protease inhibitors, confirmation, biochemical, luminescence, single concentration; AID 488915, 2010; shares compounds with SENP7 block; recombinant SENP6, Z-RLRGG-aminoluciferin luminescence; 58% of 6,200 active; inhibition, % at 12.5 µM
SENP7 conf – SENP7 protease inhibitors, retest, confirmation, biochemical, luminescence, single concentration | shares compounds with SENP7 block | recombinant SENP7, Z-RLRGG-aminoluciferin luminescence, 40 min | inhibition, % at 12.5 µM | 69% of 6,200 active | AID 488917, 2010
Casp3 SENP sel – caspase-3 protease inhibitors, confirmation, selectivity assay for SENP inhibitor project, biochemical, single concentration; AID 488918, 2010; purified caspase-3, Z-DEVD-aminoluciferin luminescence, 60 min; shares compounds with SENP7 block; inhibition, % at 12.5 µM; 60% of 6,200 active;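 active means mean inhibition above about 50%, limit read from the data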;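 further: plate controls were enzyme with DMSO for no effect and wells without caspase-3 for full effect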
Target sequence (P42574 28-227 limits assumed): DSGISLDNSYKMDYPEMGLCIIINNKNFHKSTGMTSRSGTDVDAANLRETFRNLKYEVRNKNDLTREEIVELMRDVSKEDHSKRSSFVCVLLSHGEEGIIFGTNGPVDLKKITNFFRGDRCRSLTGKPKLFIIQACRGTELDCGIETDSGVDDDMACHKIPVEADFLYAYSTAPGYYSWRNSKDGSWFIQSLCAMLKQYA
Luc interf – interferes with luciferase luminescence in SENP counter-screen; shares compounds with SENP7 block; Pre-incubated SENP8/Z-RLRGG-aminoluciferin, luciferase luminescence interference; inhibition, % at 12.5 µM; 39% of 6,200 active; AID 488919;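 active means mean inhibition above about 50% when retested at one dose, limit read from the data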;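 further: plate controls were DMSO wells with completed reaction for no effect and substrate without enzyme for full effect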
Active calls of the source: *; i = inactive; ? = inconclusive; . = not tested or not shown.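 How the source made its calls, unless noted: active means mean inhibition above about 50% in the one-dose retest (limit read from the data); inactive means the rest.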

SMILES	Platelet DG rel	SENP6 inh	SENP7 block	SENP8 block-1	SENP8 block-2	SENP8 confirm	SENP6 conf	SENP7 conf	Casp3 SENP sel	Luc interf
O=C1Nc2ccc3sc4ccccc4c3c2C1=O	-5	-8	-9	33	-3	.	.	.	.	.
O=C(Nc1ccc2c(c1)OCO2)c1ccncc1	-2	-3	-15	14	-17	.	.	.	.	.
O=C1c2ccccc2C(=O)c2[nH]cnc21	0	.	.	23	.	.	.	.	.	.
O=S(=O)(c1ccccc1)[C@@]1(c2ccc(Br)cc2)C[C@@H]2ON=C(c3ccccc3)[C@@H]2C1	2	-1	7	13	-5	.	.	.	.	.
OC[C@@H]1CN(Cc2ccc(F)cc2)C[C@H](n2cnc3c(NCc4ccncc4)ncnc32)O1	.	.	.	10	.	.	.	.	.	.
O=C(Cc1ccc(Cl)cc1)c1ccc(O)cc1	1	51*	5	23	42	55*	50	79*	46	63*
Cc1cc(/C=c2\sc3nc4ccccc4n3c2=O)c(C)n1-c1ccc(C(=O)O)cc1	-5	.	.	-71	.	.	.	.	.	.
Oc1c(Br)cc(C2N=C(c3ccccc3)NO2)cc1Br (configuration not stated)	4	98*	9	-26	81*	-21	88*	96*	79*	91*
O=[N+]([O-])c1cccn2cc(-c3ccc(Br)cc3)nc12	-6	-13	2	9	3	.	.	.	.	.
O=Nc1ccc(NOC(=O)c2ccccc2)cc1	5	88*	46	19	-29	15	-12	103*	15	8
Nc1ccc2nc(-c3cccnc3)[nH]c2c1	2	18	9	-161	0	.	.	.	.	.
O=C(Nc1cccc(F)c1)Nc1ccc2c(c1)OCO2	11	93*	96*	0	85*	84*	86*	99*	86*	80*
Cc1ccccc1-c1nnc(-c2ccccc2C)o1	1	77*	85*	1	58*	13	29	63*	41	11
CCc1ccc(OCC(=O)N/N=C2\CC(=O)c3ccccc32)cc1	1	53*	17	41*	24	28	66*	16	18	4
Nc1ccc(-c2nc3ccc(N)cc3[nH]2)cc1	3	18	13	-421	-3	.	.	.	.	.
COc1ccc(Nc2nc(N)c([N+](=O)[O-])c(N3CCOCC3)n2)cc1	-2	-14	8	23	-7	.	.	.	.	.
Cc1nc(C(F)(F)F)ccc1C(=O)N1CCC1(C)C(=O)NS(C)(=O)=O (configuration not stated)	.	.	.	1	.	.	.	.	.	.
CCCSc1cc(NCCOC(C)=O)c([N+](=O)[O-])c2nonc12	?	0	8	26	-7	.	.	.	.	.
O=C(COC(=O)c1ccc2c(c1)OCO2)NCc1ccc2c(c1)OCO2	0	-3	1	4	6	.	.	.	.	.
Cc1ccnc(NC(=O)c2ccc(Br)s2)c1	29	88*	92*	10	82*	86*	87*	98*	91*	88*
O=C(COC(=O)c1cccc(O)c1)c1ccccc1	3	85*	87*	2	78*	86*	87*	97*	88*	86*
CCCC(=O)Nc1ccc(NC(=O)c2cc3ccccc3o2)c(OC)c1	4	29	54*	-22	2	8	6	27	19	7
CC(NC(=O)c1ccnn1C)C1CCCO1 (configuration not stated)	2	-5	-3	11	-3	.	.	.	.	.
COc1cccc2sc(N(C)c3ccccc3)nc12	13	47	89*	16	76*	-8	83*	96*	78*	83*
CCOC(=O)C1CCN(S(=O)(=O)c2ccc(Cl)s2)CC1	-2	-1	7	3	6	.	.	.	.	.
SMILES	Platelet DG rel	SENP6 inh	SENP7 block	SENP8 block-1	SENP8 block-2	SENP8 confirm	SENP6 conf	SENP7 conf	Casp3 SENP sel	Luc interf
Cn1c(-c2nnn(-c3ccc(F)cc3)n2)cc2ccccc21	-3	52*	11	.	39	17	10	13	8	-4
COC(=O)c1ccc(/C(O)=C(\C#N)c2nc3ccccc3s2)cc1	-1	91*	-11	6	88*	11	38	23	26	2
CN(C(=O)c1cc(C(=O)N(C)c2ccccc2)cc([N+](=O)[O-])c1)c1ccccc1	-3	15	-3	31	-6	.	.	.	.	.
COc1ccc(-n2nc(C)c3c(=O)c4c([nH]c32)CCCC4)cc1	-2	1	3	-35	7	.	.	.	.	.
Cc1cc(C)cc(C(=O)NC(=S)Nc2ccc3c(c2)OCCO3)c1	6	84*	42	16	48	-16	-12	-9	-4	-4
Cc1ccc(C(=O)Cc2nc3ccccc3[nH]2)cc1	-5	-20	4	-3	-2	.	.	.	.	.
O=C(CCCN1C(=O)/C(=C/c2ccc3c(c2)OCO3)SC1=S)Nc1cccc(C(=O)O)c1	0	82*	48	10	76*	60*	82*	90*	63*	46
CCCCCC(=O)N/N=C/c1ccc([N+](=O)[O-])o1	3	3	0	28	4	.	.	.	.	.
Cc1csc(NC(=O)COc2ccc3c(c2)CCC3)n1	.	82*	84*	6	74*	81*	80*	96*	80*	46
CCn1nccc1C(=O)Nc1ccc(Cl)cn1	13	74*	63*	31	35	34	37	80*	40	64*
COc1ccc2[nH]c3c(c2c1)CCn1c-3nc2ccccc2c1=O	.	26	80*	i	-8	7	10	23	18	4
